Source: PubChem BioAssay (several laboratories)
PostGolgi ctrl: yeast control strain growth, post-Golgi counter-screen. efflux-deficient yeast background strain, growth absorbance A615, 16 h. 98,000 tested, 5% active. inhibition, % at 10 µM. AID 738
CYP2C9 inh: human CYP2C9 inhibition; P11712; CYP2C9 Supersomes, luciferin-H conversion, luminescence; inhibition, % at 5 µM; 96,000 tested, 20% active;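 active means blocking of liver enzyme CYP2C9 beyond about 50% at 5 µM, limit read from the data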
CYP2C19 activ: activators of human cytochrome P450 2C19 | P33261 | recombinant CYP2C19, luciferin-H EGE luminescence; hits give high values; 0 = fully inhibited enzyme, 1 = untreated enzyme | activation factor at 5 µM | 96,000 tested, under 10 active | AID 1025;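 active means activation factor of at least 2 at 5 µM in the primary screen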;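 further: 0 = wells with 2.5 mM tranylcypromine and 1 = vehicle-only wells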
Target sequence (P33261 whole entry, looked up): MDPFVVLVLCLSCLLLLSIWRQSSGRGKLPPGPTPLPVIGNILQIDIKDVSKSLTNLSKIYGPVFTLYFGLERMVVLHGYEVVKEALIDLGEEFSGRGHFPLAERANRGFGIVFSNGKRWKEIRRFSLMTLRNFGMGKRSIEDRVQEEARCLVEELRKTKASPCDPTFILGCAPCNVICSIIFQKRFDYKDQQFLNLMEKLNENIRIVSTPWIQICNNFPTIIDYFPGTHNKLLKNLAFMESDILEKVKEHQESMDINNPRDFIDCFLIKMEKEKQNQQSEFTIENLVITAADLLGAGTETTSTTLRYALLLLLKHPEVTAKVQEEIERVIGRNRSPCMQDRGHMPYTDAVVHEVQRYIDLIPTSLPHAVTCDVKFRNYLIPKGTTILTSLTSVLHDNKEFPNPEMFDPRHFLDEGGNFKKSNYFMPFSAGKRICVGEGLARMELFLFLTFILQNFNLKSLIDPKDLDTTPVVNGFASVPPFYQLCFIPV
CYP2C9 act: activators of human CYP2C9 | AID 1024 | activation factor at 5 µM | recombinant CYP2C9, luciferin-H conversion, luminescence; hits give high values; factor 1 = untreated enzyme, 0 = blocked | P11712 | 96,000 tested, 1.4% active;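 active means activation factor of 2 or more for CYP2C9 at a 5 µM dose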;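 further: 0 = sulfaphenazole-blocked wells and 1 = vehicle-only wells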
PostGolgi yeast: growth inhibition of a yeast mutant, post-Golgi transport screen; post-Golgi transport phenotypic cell assay; inhibition, % at 10 µM; 98,000 tested, 0.9% active; AID 739;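 further: yeast cells grown in 1536-well plates; yeast grown about 18 h at 30C before absorbance read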
CYP2C19 inhib: inhibitors of human CYP2C19; CYP2C19 Supersomes, luciferin-H EGE luminescence, 30 min; P33261; inhibition, % at 5 µM; 96,000 tested, 21% active;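 active means CYP2C19 inhibition above a set limit at 5 µM in the primary screen, cut at about 50% in these data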;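 further: plate controls were negative control wells for no effect and 2.5 mM tranylcypromine positive control for full effect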
* hit, by the source's call; . = no result given. In the library only some 32% were active in any assay of this set; here they are far more common. Unless noted, no stated cut-off is given here; in the data, active means inhibition above about 30%; inactive means the rest.

SMILES	PostGolgi ctrl	CYP2C9 inh	CYP2C19 activ	CYP2C9 act	PostGolgi yeast	CYP2C19 inhib
COc1ccc(/C=C(/C(=O)c2ccc(Cl)cc2Cl)n2cncn2)cc1	33*	91*	0.2	0.1	85*	77*
COc1cccc(C(=O)Nc2c3c(nn2-c2ccccc2C)CS(=O)C3)c1OC (stereo unspecified)	8	4	1	1	-3	4
CCSc1nnc(NC(=O)c2cccnc2)s1	15	19	1	0.8	-11	-3
O=C(Nc1sc2c(c1C(=O)c1ccc(Cl)cc1)CCCC2)c1cccnc1	40*	30	0.8	0.7	8	16
CCC(C)NC(=O)CSc1nnc(-c2cc(-c3ccc(C)cc3)nc3ccccc23)n1N (stereo unspecified)	10	47	0.9	0.5	8	14
Cc1ccc(C(=O)N2CCN(Cc3ccc4c(c3)OCO4)CC2)o1	-2	42	0.5	0.6	19	50
CNc1oc(C)nc1S(=O)(=O)c1ccccc1	-11	-3	1	1	-6	0
CCOc1cc(/C=N/NC(=O)Cn2nc([N+](=O)[O-])cc2C)cc(Br)c1OCc1ccccc1F	3	28	0.9	0.7	-3	10
Clc1ccc(-c2onc3c2CCCC3)cc1	12	18	0.9	0.8	22	12
CS(=O)(=O)N1CCN(c2ccccc2NC(=O)Cc2ccccc2)CC1	10	50	0.4	0.5	-3	62*
COC(=O)c1cn(-c2ccccc2)nc1-c1ccncc1	-2	22	0.6	0.8	-4	37
O=C(c1ccc(Cl)cc1)N1CCC(O)(CSc2ccccc2)CC1	21	40	0.5	0.6	-6	54*
O=C(Nc1ccc(Cl)cc1)C1CCCN(S(=O)(=O)c2cnc[nH]2)C1 (stereo unspecified)	-1	88*	0.1	0.1	-8	90*
CC1CCN(C(c2ccccc2)c2nnnn2C(C)(C)C)CC1 (stereo unspecified)	8	-3	0.9	1	-2	10
CCOC(=O)c1ccc(NC2c3ncccc3C(=O)N2Cc2ccc(F)cc2)cc1 (stereo unspecified)	29	70*	0.6	0.3	-1	41
C=CCNC(=O)c1c(-c2c(F)cccc2Cl)noc1C	-1	2	1	1	6	4
Oc1ccc(Nc2nc(-c3ccc4ccccc4c3)cs2)cc1	82*	-93	1	1.9	93*	-5
O=C(Nc1ccc(Cl)cc1)N1CCCN(Cc2ccccc2F)C1	-2	24	0.5	0.8	-7	50
CC(C)NC(=O)CSc1nc2ccccc2c(=O)n1CCCOC(C)C	-8	54*	0.8	0.5	-6	18
CCc1c(C)[nH]c2ccccc2c1=O	11	-372	1.1	4.7*	13	-14
O=c1[nH]c(NCc2ccco2)nnc1Cc1ccccc1Cl	2	-153	1	2.5*	-3	-1
COc1ccc(S(=O)(=O)Nc2ccccc2C(=O)NC(C)(C)C)cc1OC	4	20	0.3	0.8	3	73*
CCC(CC)c1nnc(NC(=O)COc2ccc3c(C)cc(=O)oc3c2)s1	6	3	1.1	1	10	-6
Cc1ccc2cc3cc(C(=O)N(CC(=O)NC4CCCC4)c4cccc(C)c4C)sc3nc2c1	2	94*	0.5	0.1	1	47
O=C(NCc1ccccn1)C1COc2ccccc2O1 (stereo unspecified)	8	-1	0.2	1	6	77*
SMILES	PostGolgi ctrl	CYP2C9 inh	CYP2C19 activ	CYP2C9 act	PostGolgi yeast	CYP2C19 inhib
COc1ccc(NC(=O)CNS(=O)(=O)c2cccs2)c(OC)c1	-4	40	0.4	0.6	20	57*
CCOc1ccc(Nc2cc(=O)oc3ccccc23)cc1	48*	-89	0.9	1.9	-1	11
COc1ccc(NC(=O)COC(=O)c2ccc(N3CCCC3=O)cc2)cc1OC	11	0	0.8	1	12	20
CCC(C)C(=O)N1CCCC(c2nc(-c3cccs3)no2)C1 (stereo unspecified)	-5	-7	0.9	1.1	-3	14
Cc1ccc(C)c(Cn2c(CN(C)Cc3ccccc3)nc3c2c(=O)n(C)c(=O)n3C)c1	45*	92*	0.3	0.1	3	66*
CC(=O)c1c(C)[nH]c(C(=O)CSc2nnc(CN3CCCCCC3=O)n2-c2ccccn2)c1C	5	16	0.8	0.8	0	17
